Experimental findings from PubChem BioAssay (NCATS) are described below.

Where “and” joins values, the source holds several entries; their conditions need not be identical. Identical values can stand only once. Results filed as inconclusive are left out. Values without a mark were called inactive. Calls come from the whole dose curve; as a rule, active = well fitted curve in either direction with a large enough effect (not every such curve was filed as active); inconclusive = small, poorly fitted or top-dose-only effect, or another doubt; inactive = flat fitted curve, though single readings scatter.
% is set by controls: 0 for no effect and ±100 for the full control effect.

The first assay can be described thus: Stat Signaling Pathway (AID 446). The following applies: ME-180 SIE beta-lactamase reporter, IL-6 stimulated, 5 h; at 7.69 µM (top of the series). As for the experimental part:
NCGC Assay Overview: The IL-6/STAT signaling pathway was assayed in ME-180 cervical carcinoma cells by a beta-lactamase reporter gene controlled by a STAT Inducible Element (SIE). This reporter is induced by IL-6 at 40 pM AC50 and inhibited by the pan JAK inhibitor, 2-(1,1-Dimethylethyl)-9-fluoro-3,6-dihydro-7H-benz[h]-imidaz[4,5-f]isoquinolin-7-one, at approximately 10 nM AC50. Plated cells were incubated overnight and on the following day, stimulated with 40 pM IL-6 for 5 hrs. The assay was screened at the AC50 of IL-6 activation to identify both inhibitors and activators of IL-6/STAT signaling.
NCGC Assay Protocol Summary: Cells were trypsinized, washed in assay medium (AM, OPTI MEM with 0.5% fetal bovine serum, 0.1 mM nonessential amino acids, 1 mM sodium pyruvate, 10mM HEPES pH 7.3, 100U/ml penicillin, and 100 ug/ml streptomycin) and suspended at 6 x 10e5/ml in AM. Approximately […] cells in 5 uL/well was dispensed into 1536 well plates and the cells were incubated overnight at 37 C. 23 nL of compound were delivered by a pin tool and 1 uL of IL-6 (40 pM final concentration in AM) was added. After centrifugation at 1000 rpm for less than a minute, plates were incubated at 37C for 5 hrs. One uL of detector mix (LiveBLAzerTM, Invitrogen) was added, the plates incubated at room temperature for 2.5 hrs, and fluorescence intensity at 460 and 530 nm emission was measured at 405 nm excitation by an Envision (Perkin Elmer) or Safire II (Tecan). Data were normalized by GeneData to the controls for AC90 stimulation (300 pM IL-6) and to AC90 inhibition (125 nM Jak inhibitor, 40 pM IL-6 in AM).
For the compound `OC(CCN1CCCCC1)(c1ccccc1)c1ccccc1`, the activity, negative = inhibition is -4.56%.

As to `CN(C)CC/C=C1\c2ccccc2Sc2ccc(Cl)cc21`, the activity, negative = inhibition was -3.4%.

The same assay, now with this note: ME-180 SIE beta-lactamase reporter, IL-6 stimulated, 5 h; at 17.2 µM (top of the series).
For `CC(C)(C(=O)c1cccnc1)c1cccnc1`, the activity, negative = inhibition was -5.5%.

On to `COc1cc(-c2ccc(=O)[nH]n2)ccc1OC(F)F`, for which the activity, negative = inhibition was 0.425%.

Turning to `CCC(NC(C)C)C(O)c1ccc(O)c(O)c1` (stereo not given), the activity, negative = inhibition is 1.25%.

On to `C[C@]12CC[C@H]3[C@@H](CCC4=CC(=O)CC[C@@]43C)[C@@H]1CC[C@@H]2C(=O)CO`, for which the activity, negative = inhibition was 1.53%.

As for `OC(CCN1CCCCC1)(c1ccccc1)c1ccccc1`, the activity, negative = inhibition was 8.93% and 3.51%.

Take `CN(C)CC/C=C1\c2ccccc2Sc2ccc(Cl)cc21`: the activity, negative = inhibition was -6.29%.

Take `CC(=O)OCC(=O)[C@@]12OC(C)(C)O[C@@H]1C[C@H]1[C@@H]3C[C@H](F)C4=CC(=O)C=C[C@]4(C)[C@@]3(F)[C@@H](O)C[C@@]12C`: the activity, negative = inhibition is -3.28%.

Consider `C[C@H]1C[C@H]2[C@@H]3CCC4=CC(=O)C=C[C@]4(C)[C@@]3(Cl)[C@@H](O)C[C@]2(C)[C@@]1(O)C(=O)CO`, for which the activity, negative = inhibition is -1.29%.

Regarding `Nc1nc2ncc(CNc3ccc(C(=O)N[C@@H](CCC(=O)O)C(=O)O)cc3)nc2c(=O)[nH]1`, the activity, negative = inhibition is 1.24%.

For `CN(C(=O)CN(CCO)CC(=O)N(C)C(C)(C)Cc1ccccc1)C(C)(C)Cc1ccccc1`, the activity, negative = inhibition was 5.14%.

Consider `CC1(C)O[C@@H]2C[C@H]3[C@@H]4C[C@H](F)C5=CC(=O)CC[C@]5(C)[C@H]4[C@@H](O)C[C@]3(C)[C@]2(C(=O)CO)O1`, for which the activity, negative = inhibition is -6.53%.

`O=C(OCCOCCO)c1ccccc1Nc1cccc(C(F)(F)F)c1`: the activity, negative = inhibition is -10.5%.

On to `CCCCC(=O)O[C@]1(C(=O)CO)CC[C@H]2[C@@H]3CCC4=CC(=O)CC[C@]4(C)[C@H]3[C@@H](O)C[C@@]21C`, for which the activity, negative = inhibition was -12.8%.

For the compound `CCCCCCC[N+](CC)(CC)CCCCc1ccc(Cl)cc1`, the activity, negative = inhibition is -5.02%.

In the case of `CC(=O)OCC(=O)[C@@]1(OC(C)=O)[C@@H](C)C[C@H]2[C@@H]3C[C@H](F)C4=CC(=O)C=C[C@]4(C)[C@@]3(F)[C@@H](O)C[C@@]21C`, the activity, negative = inhibition was 0.432%.

With `Cc1ccnc(NS(=O)(=O)c2ccc(N)cc2)n1`, the activity, negative = inhibition is -12.6%.

Take `C[C@@H]1C[C@H]2[C@@H]3CCC4=CC(=O)C=C[C@]4(C)[C@@]3(F)[C@@H](O)C[C@]2(C)[C@H]1C(=O)CO`: the activity, negative = inhibition is 1.17%.

Consider `CCCC(=O)Nc1ccc(OCC(O)CNC(C)C)c(C(C)=O)c1` (stereo not given), for which the activity, negative = inhibition is 7.52%.

For the compound `CCCCOc1ccc(OCCCN2CCOCC2)cc1`, the activity, negative = inhibition is -0.87% and 12.1%.

Turning to `CC(C)NC[C@@H](O)COc1cccc2ccccc12`, the activity, negative = inhibition was -2.8% and 2.51% and -11.2%.

For `CCN(CCCCOC(=O)c1ccc(OC)c(OC)c1)C(C)Cc1ccc(OC)cc1` (stereo not given), the activity, negative = inhibition was 1.95%.

As for `CCN(CC)C(=O)N1CCN(C)CC1`, the activity, negative = inhibition is 3.22%.

In the case of `Oc1cc(O)c2c(c1)O[C@H](c1ccc(O)c(O)c1)[C@H](O)C2`, the activity, negative = inhibition is -2.66% and 0.865%.

For the compound `CCN1CCC[C@H]1CNC(=O)c1c(OC)ccc(Br)c1OC`, the activity, negative = inhibition was 14.1%.

Turning to `COc1c2occc2c(OC)c2c(=O)cc(C)oc12`, the activity, negative = inhibition was 7.57% and -1.58%.

In the case of `CN1CCC(=C2c3ccccc3Sc3ccccc32)CC1`, the activity, negative = inhibition is -4.56%.

Regarding `NCCc1ccn[nH]1`, the activity, negative = inhibition is 4.55%.

Turning to `C/C=C(/C(=C/C)c1ccc(O)cc1)c1ccc(O)cc1`, the activity, negative = inhibition was -10.4%.

`c1ccc(-c2ccc(C(c3ccccc3)n3ccnc3)cc2)cc1` (stereo not given): the activity, negative = inhibition was -24.4%.

On to `C[N+]1(CCCCC[N+]2(C)CCCC2)CCCC1`, for which the activity, negative = inhibition was 14.2%.

The same assay, now with this note: ME-180 (cervical carcinoma) SIE beta-lactamase reporter, IL-6 stimulated, 5 h; at 38 µM (top of the series).
Consider `COc1cc(-c2ccc(=O)[nH]n2)ccc1OC(F)F`, for which the activity, negative = inhibition is -14.4%.

For `CN1CCC[C@@H]1c1cccnc1`, the activity, negative = inhibition was -4.46%.

In the case of `N[C@@H](Cc1cnc[nH]1)C(=O)O`, the activity, negative = inhibition is 27.2%.

As to `Oc1ccc(O)cc1`, the activity, negative = inhibition is 3.99%.

As to `CC(C)NC[C@@H](O)COc1cccc2ccccc12`, the activity, negative = inhibition is 8.52% and -21.7%.

In the case of `Oc1cc(O)c2c(c1)O[C@H](c1ccc(O)c(O)c1)[C@H](O)C2`, the activity, negative = inhibition was -26.7%.

With `C[N+]1(CCCCC[N+]2(C)CCCC2)CCCC1`, the activity, negative = inhibition was 0.841%.

Consider `O=C1CCC(c2ccc(-n3ccnc3)cc2)=NN1`, for which the activity, negative = inhibition was 9.57%.
